These results are taken from publication PMC5540273 (PLoS ONE, 2017).

For one assay, the system named is CDK4-cyclinD3. The following applies: n = 1.
In a further assay the test system is CDK4. The settings on record: n = 1.
The test system of a further assay is CDK5. The settings on record: concentration: 1 μM, replicates: in singlicate; n = 1.
The next assay has as its system CDK7. The following applies: concentration: 1 μM, replicates: in singlicate; n = 1.
Another assay deals with CDK8. The following applies: concentration: 1 μM, replicates: in singlicate; n = 1.
For another assay, the system named is CDK9. The following applies: concentration: 1 μM, replicates: in singlicate; n = 1.
In the next assay the test system is CDKL1. The following applies: concentration: 1 μM, replicates: in singlicate; n = 1.
Another assay relates to CDKL2. The following applies: concentration: 1 μM, replicates: in singlicate; n = 1.
The subject of the next assay is CDKL3. The following applies: concentration: 1 μM, replicates: in singlicate; n = 1.
The subject of a further assay is CDKL5. The settings on record: concentration: 1 μM, replicates: in singlicate; n = 1.
Another assay deals with CHEK1. The settings on record: concentration: 1 μM, replicates: in singlicate; n = 1.
The test system of another assay is CHEK2. The settings on record: concentration: 1 μM, replicates: in singlicate; n = 1.
In another assay the test system is CIT. The settings on record: concentration: 1 μM, replicates: in singlicate; n = 1.
A further assay deals with CLK1. The settings on record: concentration: 1 μM, replicates: in singlicate; n = 1.
The subject of another assay is CLK2. The settings on record: concentration: 1 μM, replicates: in singlicate; n = 1.
For a further assay, the system named is CLK3. The settings on record: concentration: 1 μM, replicates: in singlicate; n = 1.
The test system of another assay is CLK4. The settings on record: concentration: 1 μM, replicates: in singlicate; n = 1.
For another assay, the system named is CSF1R-autoinhibited. The settings on record: concentration: 1 μM, replicates: in singlicate; n = 1.
The subject of the next assay is CSF1R. The settings on record: concentration: 1 μM, replicates: in singlicate; n = 1.
In another assay the test system is CSK. The settings on record: concentration: 1 μM, replicates: in singlicate; n = 1.
Where [1] appears, read: concentration: 1 μM, replicates: in singlicate.

Read-outs that look alike come from different tables or passages of the source.
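Further: KINOMEscan kinase panel screen.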

Take `O=c1cc(N2CCOCC2)nc2n(Cc3cccc(Cl)c3Cl)c(C3CC3)nn12` [GSK2358994]: the “%Inh” value is recorded as 0% in the assay with CDK4-cyclinD3 (1 µM); 0% in the assay with CDK4 (1 µM); 7% with CDK5; 5% with CDK7; 0% in the assay with CDK8; 0% in the assay with CDK9. Also, the “%Inh” value was 20% in the assay on CDKL1; 0% in the assay on CDKL2; 0% with CDKL3; 0% in the assay with CDKL5; 15% with CHEK1; 0% with CHEK2. The “%Inh” value was 0% in the assay with CIT; 27% in the assay on CLK1; 25% in the assay on CLK2; 14% in the assay on CLK3; 0% with CLK4; 0% with CSF1R-autoinhibited. Moreover, the “%Inh” value in the assay on CSF1R stood at 0%; in the assay with CSK, 8%.

In the case of `Cc1nnc(-c2ccc(C)c(-c3ccc(C(=O)Nc4ccc(NS(C)(=O)=O)cc4)cc3)c2)o1` [GW702865], the “%Inh” value with CDK4-cyclinD3 (setting [1]) worked out at 0%; in the assay with CDK4 (setting [1]), 0%; with CDK5, 0%; in the assay with CDK7, 0%; in the assay on CDK8, 28%; in the assay with CDK9, 0%. Moreover, the “%Inh” value was 5% with CDKL1; 18% in the assay on CDKL2; 0% with CDKL3; 0% in the assay with CDKL5; 0% with CHEK1; 30% in the assay on CHEK2. The “%Inh” value turned out to be 7% in the assay on CIT; 2% with CLK1; 0% in the assay with CLK2; 2% in the assay with CLK3; 0% in the assay on CLK4; 37% in the assay with CSF1R-autoinhibited. Moreover, the “%Inh” value in the assay with CSF1R amounted to 1%; with CSK it was 0%.

In the case of `COC(=O)Nc1nc2cc(Oc3ccc(NC(=O)Nc4cc(F)ccc4F)cc3)ccc2[nH]1.Cl` [GW701424], the “%Inh” value in the assay with CDK4-cyclinD3 (setting [1]) was found to be 5%; in the assay on CDK4 (setting [1]), 0%; in the assay on CDK5 it was 0%; with CDK7 it was 37%; in the assay with CDK8 it was 42%; in the assay with CDK9, 0%. In addition, the “%Inh” value came out at 0% with CDKL1; 36% with CDKL2; 0% in the assay on CDKL3; 0% in the assay on CDKL5; 0% with CHEK1; 21% with CHEK2. For the same compound, the “%Inh” value with CIT is 99%; with CLK1 it was 29%; with CLK2 it was 0%; in the assay with CLK3, 14%; in the assay on CLK4, 40%; with CSF1R-autoinhibited, 50%. The entries for the “%Inh” value with CSF1R and in the assay with CSK were 99.7% and 0%, respectively.

Regarding `Nc1nc(-c2ccc3c(N)n[nH]c3c2)cc(N2CCCC2)n1` [GSK2227430], the “%Inh” value in the assay with CDK4-cyclinD3 (setting [1]), with CDK4 (setting [1]), with CDK5, with CDK7, with CDK8 and in the assay on CDK9 was 0% each time. The “%Inh” value in the assay on CDKL1 is 72%; in the assay on CDKL2 it was 0%; with CDKL3 it was 0%; in the assay on CDKL5 it was 0%; with CHEK1, 9%; in the assay with CHEK2, 0%. Moreover, the “%Inh” value in the assay on CIT was found to be 0%; in the assay with CLK1, 26%; in the assay with CLK2, 1%; in the assay on CLK3, 0%; in the assay with CLK4, 36%; in the assay on CSF1R-autoinhibited, 0%. Also, the “%Inh” value stood at 2% with CSF1R and 0% in the assay on CSK.

For `COc1ccc(Nc2nccc(N3CCC(NC(=O)Nc4cc(C)ccc4C)C3)n2)cc1` (stereo not shown) [GSK1379741], the “%Inh” value in the assay with CDK4-cyclinD3 (setting [1]) was found to be 0%; in the assay on CDK4 (setting [1]), 0%; in the assay on CDK5, 0%; in the assay with CDK7, 0%; in the assay on CDK8 it was 11%; in the assay on CDK9, 0%. The “%Inh” value came out at 0% in the assay with CDKL1; 44% with CDKL2; 0% in the assay with CDKL3; 5% with CDKL5; 0% with CHEK1; 0% in the assay on CHEK2. Besides, the “%Inh” value in the assay on CIT worked out at 5%; in the assay with CLK1 it was 14%; in the assay with CLK2 it was 0%; in the assay on CLK3 it was 0%; in the assay with CLK4 it was 0%; with CSF1R-autoinhibited, 0%. Further, the “%Inh” value is on record as 4% with CSF1R and 0% with CSK.
